Compounds without any hit were thinned out: in the full panel of roughly 83,000, 20% have a hit.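 Step 1: grow cells in 96-well plates. Step 2: add test compound at a single concentration. Step 3: incubate 48 h. Step 4: record percent growth.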 Unmarked numbers belong to inactive results. The source made the active and inactive calls. Rule for the calls: active = growth percent below 10; inactive = the rest.
What was measured:
Test in all cases: NCI-60 one-dose screen, 48 h (100 = growth as untreated, 0 = no growth, -100 = all killed)
Conditions in all cases: 10 µM unless noted
DU-145 prostate = test system: DU-145 prostate
K-562 leukemia = test system: K-562 leukemia
MALME-3M melanoma = test system: MALME-3M melanoma
MDA-MB-231 breast = test system: MDA-MB-231 breast
RXF 393 renal = test system: RXF 393 renal
SF-268 CNS = test system: SF-268 CNS
SF-295 CNS = test system: SF-295 CNS
SF-539 CNS = test system: SF-539 CNS
UACC-257 melanoma = test system: UACC-257 melanoma
M14 melanoma = test system: M14 melanoma

Structure (SMILES) | growth (DU-145 prostate) | growth (K-562 leukemia) | growth (MALME-3M melanoma) | growth (MDA-MB-231 breast) | growth (RXF 393 renal) | growth (SF-268 CNS) | growth (SF-295 CNS) | growth (SF-539 CNS) | growth (UACC-257 melanoma) | growth (M14 melanoma)
Cc1ccccc1[C@H]1C(C(=O)c2ccc(Cl)cc2)C2(N[C@@H]1c1ccccc1)C(=O)Nc1ccc(Br)cc12 (stereo not given in full) | 15% | 1.41% (active) | 45.1% | -19.8% (active) | -29% (active) | 31% | 19.3% | 36.9% | 37.3% | 1.39% (active)
O=C(NN1C(=O)/C(=C/C=C/c2ccc([N+](=O)[O-])o2)SC1=S)c1ccc(Cl)cc1 | -100% (active) | 3.88% (active) | -96% (active) | -97.5% (active) | -92.1% (active) | -86.4% (active) | -91.9% (active) | -95.2% (active) | -93.3% (active) | -68.7% (active)
COc1cc2c(c(OC)c1OC)C(=O)CC(c1cccc(NC(=O)c3cc(N)ccc3Cl)c1)O2 (stereo not given) | 47.3% | 15.6% | 54% | 42.7% | 46% | 60.4% | 78.9% | 56.6% | 64.9% | 56%
CC(=O)Nc1ccc(C(=O)NC(=S)Nc2ccc(S(N)(=O)=O)cc2)cc1 | 105% | 86.6% | 89.9% | 99.3% | 93.2% | 97.1% | 102% | 90.7% | 95.2% | 93.6%
CC1(c2cc3cc(Br)ccc3oc2=O)NC(=O)c2c(/C=C/C(=O)OC3CC4CCC3(C)C4(C)C)cccc2N1 (stereo not given) | 84.3% | 28.4% | 102% | 98.2% | 75.2% | 82.8% | 64% | 96.8% | 77% | 86%
Cc1ccc(C2CC(c3ccc(S(=O)(=O)NCCNc4nc(Nc5ccc(F)cc5)nc(N(C)C)n4)cc3)=Nc3c(N)nc(N)nc3N2)cc1 (stereo not given) | 76% | 8.57% (active) | 54.3% | 32.5% | 27.2% | 57.7% | 48% | -44% (active) | 75.4% | 41.5%
COc1ccc2c(c1)c(/C=N/Nc1ccc3ccccc3n1)cn2C | 36.2% | -40.1% (active) | 12.6% | -23.1% (active) | 33.4% | 37.2% | -60.4% (active) | -36.2% (active) | 61.7% | -6.98% (active)
COc1cc(C2CC(c3cc(OC)c(OC)c(OC)c3)=NN2c2ccccc2)ccc1OCc1ccc(C)cc1 (stereo not given) | 100% | 92.8% | 95.3% | 102% | 101% | 87.6% | 108% | 95.7% | 101% | 97.8%
O=c1[nH]c2ccccc2cc1CSc1cccc(Nc2nccc(-c3ccc4ccccc4c3)n2)c1 | 89.6% | 64.3% | 92% | 95.6% | 81.3% | 98.1% | 88% | 98.3% | 99.3% | 86.7%
COc1ccc(NC(=O)[C@H](CO)NC(=O)OC(C)(C)C)cc1C(=O)Nc1cccc(C2CC(=O)c3c(cc(OC)c(OC)c3OC)O2)c1 (stereo not given in full) | 58.4% | 28.4% | 61.4% | 41.9% | 53% | 65.1% | 69.1% | 79.1% | 75.3% | 66%
COc1cc(C2CC(c3ccc(S(=O)(=O)NCCNc4nc(Nc5ccc(F)cc5)nc(N(C)C)n4)cc3)=Nc3c(N)nc(N)nc3N2)cc(OC)c1OC (stereo not given) | 103% | 47.2% | 84.4% | 43.7% | 74% | 82.8% | 94% | 86% | 97.9% | 101%
Cn1cc(NC(=O)c2cc(NC(=O)c3ccc(/C=C/c4ccccc4)cc3)cn2C)cc1C(=O)NCCCN1CCOCC1 | 44.4% | -41.3% (active) | -83.3% (active) | -19.9% (active) | -3.75% (active) | 58.6% | -80.5% (active) | -98.2% (active) | 77.9% | -84% (active)
Cc1cc(=O)oc2cc(OCCCCOc3ccc(/C=C/C(=O)Nc4ccccc4N)cc3)ccc12 | 65.7% | 35% | 90.8% | 48.2% | 90.9% | 49.4% | 63.1% | 53.1% | 82.4% | 79.5%
